Screening data as filed in PubChem BioAssay.
Most compounds without a hit are left out; they make up all but 7.8% or so of the library.
Lassa entry inh – blocks Lassa virus binding to or entry into cells. Potency, µM (series often up to 37.9 µM), inactives show at the highest dose activity change, negative = inhibition, hits mostly inhibitors. Lassa virus pseudotype entry inhibition, cell reporter. 300,000 tested, 1.2% active; calls by dose curve; tested in HEK293 cells; note: potency is the fitted concentration of half-maximal effect; nearly all actives have a fitted effect of over 50% in size
MARV entry inh – blocks Marburg virus binding to or entry into cells; Marburg virus pseudotyped entry inhibition, cell reporter; Potency, µM (series often up to 37.8 µM), for the others: top-dose activity change, negative = inhibition, actives largely listed as inhibitors; 300,000 tested, 1.8% active; AID 540276; calls by dose curve; tested in HEK293 cells; note: potency is the fitted concentration of half-maximal effect
VACV Venus inh – inhibitors of vaccinia virus (Venus reporter); 330,000 tested, 0.46% active; Potency, µM (doses to about 36.5 µM), for inactives: at the top dose activity change, negative = inhibition, hits mostly inhibitors; Vaccinia virus Venus reporter expression, fluorescence; calls by dose curve; tested in A549 cells; note: potency is the fitted concentration of half-maximal effect; nearly all actives have a fitted effect of over 30% in size
HCMV inh – inhibitors of human cytomegalovirus; activity change, negative = inhibition, % at 57.5 µM; 410,000 tested, 4.5% active; HFF cells, HCMV-luciferase reporter, 72 h; stronger effect = lower value; in the data active = activity change below about -60%; inconclusive = no clear call, values can overlap the other calls; inactive = above about -39%
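Two compound doses tested in HFFs infected with HCMV-luciferase, MOI 1 PFU/cell, 72 h at 37C. Lysate luminescence read with OneGlo; data normalized against buffer-only and 10uM Salinomycin inhibitor controls.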
HCV inh – blocks hepatitis C virus; AID 651820; 340,000 tested, 3.4% active; Huh7.5.1 HCVcc-Cre infection, luciferase reporter, 44 h; Potency, µM (series often up to 41.8 µM), for inactives: top-dose activity change, negative = inhibition, hits mostly inhibitors; active = well fitted inhibition curve with a large enough effect; inconclusive = small, poorly fitted or top-dose-only effect, or another doubt; inactive = no such curve, though single readings can be large or run the other way; note: potency is the fitted concentration of half-maximal effect
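Luciferase read-out (15 sec integration) after a 15 min room-temperature substrate step quantifies HCVcc-Cre infection. Cells, 1,000 per well, had compound added 4 h post-plating, then virus at ~0.5 moi, and were cultured 44 h.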
VACV mCherry inh – vaccinia inhibition (mCherry reporter) | Vaccinia virus mCherry reporter infection, fluorescence | Potency, µM (titrated, usually from 36.5 µM), without a hit: at the highest dose activity change, negative = inhibition, hits mostly inhibitors | 310,000 tested, 0.63% active; calls by dose curve; tested in A549 cells; note: potency is the fitted concentration of half-maximal effect; nearly all actives have a fitted effect of over 35% in size
The depositor's hits bear a star; i = inactive; ? = inconclusive; nt = no result given; [ ] = remark or other dose. % is set by controls: 0 for no effect and ±100 for the full control effect.

SMILES	Lassa entry inh	MARV entry inh	VACV Venus inh	HCMV inh	HCV inh	VACV mCherry inh
CCCCCCCCN1C(=O)[C@H](CC(=O)N2CCCCC2)C[C@@]2(C(=O)OC)CC(C)(C)CC=C12	nt	nt	-14%	26	nt	-20%
CN1C[C@H](C(=O)N[C@]2(C)O[C@@]3(O)[C@@H]4CCCN4C(=O)[C@H](Cc4ccccc4)N3C2=O)C[C@@H]2c3cccc4[nH]cc(c34)C[C@H]21	?	1.1µM*	nt	nt	nt	nt
CN(C)S(=O)(=O)c1cccc(C(=O)NCC(=O)NC2CCN(Cc3ccccc3)CC2)c1	10%[46.1 µM]	-8%[46.1 µM]	9%	-15	-24%	i
C#C[C@]1(O)CCC2C3C(=O)C=C4C(Cl)=CCC[C@]4(C)C3CC[C@@]21C (stereo not given in full)	0%[46.1 µM]	-6%[46.1 µM]	?	-80*	4%	?
c1ccc(C(CN2CCOCC2)c2ccccc2)cc1	-2%	20%	nt	40	17%	nt
O=S(=O)(c1ccc(F)cc1)c1nc(-c2ccccc2F)oc1N1CCCCC1	-22%	-6%	nt	-29	-5%	nt
COc1cc2c(cc1NC(=S)Nc1cccc(C(F)(F)F)c1)oc1ccccc12	-1%	-24%	-23%	-21	10µM*	?
Cc1ccccc1Cn1c(C(=O)O)c(CNCc2cccc(F)c2)c2ccccc21	2%[46.1 µM]	nt	-8%	0	nt	i
CCOC(=O)CSC1=C(C#N)[C@H](c2ccc(C)cc2)[C@H](C(=O)OC)C(=O)N1	nt	-15%[46.1 µM]	nt	nt	nt	nt
O=C1OC(Nc2ccc(F)c([N+](=O)[O-])c2)c2ccccc21 (stereo not given)	?	?	-4%	60	6%	i
CC(=O)c1cccc(NC(=O)C2CCCN2S(=O)(=O)c2ccccc2C(F)(F)F)c1 (stereo not given)	nt	nt	-8%	3	nt	-11%
CSCCC(NS(=O)(=O)c1ccc(Cl)cc1)C(=O)OCC(=O)c1c(C)[nH]c2ccccc12 (stereo not given)	?	12µM*	?	39	-14%	?
COc1ccc(C(C)=O)cc1CSc1nnc(Nc2ccccc2C)s1	-18%	-8%	nt	-62*	?	nt
Cc1ccc2nc(Cl)c(C3CC(c4cccs4)=NN3S(C)(=O)=O)cc2c1 (stereo not given)	-2%	17%	nt	-60*	-3%	nt
CC(=O)OC1(c2ccccc2)CCN(C)CC1(C)C (stereo not given)	nt	nt	nt	-80*	15%	nt
Cc1n[nH]c2ccc(Br)cc2c1=O	nt	nt	-11%	-22	nt	2%
COc1ccc(OC)c2sc(N3CCc4ccccc4C3)nc12	-2%	-30%[46.1 µM]	-6%	-76*	?	-8%
COc1ccc(-c2ccc(NS(=O)(=O)c3ccc(C(C)=O)cc3)cc2)nn1	?	nt	-16%	-16	nt	-14%
COc1ccc(C2=C(C)C(=O)N(Cc3ccc(C(=O)NC(C)c4ccccc4)cc3)S2(=O)=O)cc1 (stereo not given)	-1%[46.1 µM]	nt	-3%	4	nt	-3%
COc1ccccc1CN1CCC(CNC(=O)c2cnn(-c3ccc(C)c(C)c3)c2C2CCN(C(=O)OC(C)(C)C)CC2)CC1	9%[46.1 µM]	nt	?	?	nt	?
O=C(O)c1ccc(/C=N/Nc2ccc(F)cc2F)cc1	2.8µM*	14µM*	-7%	214	23%	0%
CCOC(=O)c1c(C)n(C)c2cc(CN(C)C)c(O)c(S(=O)(=O)c3ccccc3)c12	0%	8%[46.1 µM]	-5%	-69*	3%	-3%
OC(c1ccccc1)(C1CCCCC1)C(CN1CCOCC1)c1ccccc1 (stereo not given)	-8%[46.1 µM]	?	-19%	-39	?	i
COc1ccccc1NS(=O)(=O)c1cccc(C(=O)NC2CCN(Cc3ccccc3)CC2)c1	-28%	?	-10%	nt	?	?
CC(C)N(C(=O)[C@H]1C[C@H](CC(=O)NCC23CC4CC(CC(C4)C2)C3)C(=O)N2CCc3c([nH]c4ccc(Cl)cc34)[C@]12C)C(C)C	nt	nt	13µM*	-16	16µM*	?
SMILES	Lassa entry inh	MARV entry inh	VACV Venus inh	HCMV inh	HCV inh	VACV mCherry inh
COc1ccc(C(=O)O/N=C(\N)Cc2ccc(Cl)c(Cl)c2)cc1OC	?	?	?	18	22µM*	?
COc1cccc(OC)c1-c1cc(CCCc2cc(-c3c(OC)cccc3OC)nc3ccccc23)c2ccccc2n1	nt	nt	?	nt	nt	10µM*
CCCCCCn1c(=O)n2n(c1=O)[C@@H]1CN(S(=O)(=O)c3ccc(C)cc3)C[C@]1(O)[C@@H](OC(=O)NCc1ccccc1F)C2	nt	nt	?	13	nt	-20%
Cc1sc2nc3c4ccccc4c(NCc4ccco4)nn3c(=O)c2c1C	?	12%	?	195	-6%	nt
COc1ccc(-c2cc(=O)c3c(O)cc(O)cc3o2)cc1	nt	nt	-18%	14	13µM*	-28%
Cc1ccc(C(=O)N2CCOc3ccc(CN4CCN(Cc5ccccn5)CC4)cc3C2)cc1	nt	nt	-3%	nt	nt	-6%
C/C(N)=C(/C#N)C(=O)COC(=O)c1cc(-c2ccc(Br)cc2)nc2ccccc12	?	?	?	8	10µM*	?
COc1ccc(CCNC(=O)CSc2ccc(-c3ccco3)nn2)cc1OC	?	?	-9%	-63*	0%	-2%
COc1ccc(CN(C)CC(O)COc2ccc(-c3ccccc3)cc2)cc1OC (stereo not given)	?	?	-26%	29	7.1µM*	i
C=C(C)CSc1nc2sc3c(c2c(=O)n1CCCC)CCCC3	-16%[46.1 µM]	nt	4%	20	nt	-1%
COc1ccc(/C=N/NC(=O)c2ccc(Br)cc2)cc1Cn1cc(Cl)cn1	-7%	?	0%	-9	-9%	-13%
CC1(C)CCC(c2ccc(Cl)cc2)=C(CN2CCN(c3ccc(C(=O)NS(=O)(=O)c4ccc(N[C@H](CCN5CCOCC5)CSc5ccccc5)c(S(=O)(=O)C(F)(F)F)c4)cc3)CC2)C1	nt	nt	10µM*	nt	nt	?
O=C(c1ccc(Cl)nc1)c1cccs1	16%	-3%	-1%	nt	24%	-14%
CCOC(=O)c1ccc(NC(=O)COc2ccc(CNCCO)cc2OCC)cc1	nt	10µM*	-9%	0	8.9µM*	-14%
CCOC(=O)c1ccc(N2C(=O)c3n[nH]c(C)c3C2c2cccnc2)cc1 (stereo not given)	-16%	-8%	2%	5	-15%	-3%
O=C(COc1ccc(F)cc1Cl)Nc1cccc(S(=O)(=O)N2CCCC2)c1	nt	nt	nt	-2	10µM*	nt
CC(=O)N1CCc2cc(CNC(=O)Nc3ccc(Br)c(C)c3)ccc21	-14%[46.1 µM]	nt	0%	-3	nt	-11%
